Pol iota inh: blocks human DNA polymerase iota activity | Q9UNA4 | Pol iota fluorescent replication assay, 10 min | Potency, µM (titrated, usually from 115 µM), for the others: top-dose activity, negative = inhibition, actives largely listed as inhibitors | 390,000 compounds, 1% hits
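Pol iota at 10 nM preincubated 15 min with compounds at room temperature; reaction started with fluorescent substrate, 50 nM final. Fluorescence read kinetically at 0 and 10 min; buffer-only wells as negative control.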
WRN inhibitor: inhibitors of human WRN helicase. Potency, µM (highest dose often 114 µM), without a hit: at the highest dose activity change, negative = inhibition, usual class: inhibitors. 360,000 compounds, 0.46% hits. WRN helicase unwinding, fluorescent forked duplex, kinetic; further: on the % scale 0 is the no-effect control and ±100 the full control effect; nearly all actives have a fitted effect of over 55% in size
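WRN at 20 nM final preincubated with compound 15 min at room temperature; reaction started with 100 nM fluorophore/quencher forked duplex oligonucleotide and 2 mM ATP final. Unwinding followed kinetically by red fluorescence (ex 525, em 598 nm).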
Pol beta inh: inhibitors of human DNA polymerase beta; P06746; Pol beta primer extension/strand displacement, fluorescence kinetic; Potency, µM (titrated, usually from 114 µM), for the others: at the top dose activity change, negative = inhibition, usual class: inhibitors; 340,000 compounds, 1.3% hits; further: on the % scale 0 is the no-effect control and ±100 the full control effect
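10 nM enzyme + cpd, 15 min RT; start with substrate 50 nM final; read 0 min and after 10 min RT. Corrected, normalized data; 4-parameter Hill curve fit.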
Pol eta inh-1: inhibitors of human DNA polymerase eta; AID 588591; recombinant Pol eta, fluorescent DNA replication assay; Potency, µM (titrated, usually from 114 µM), inactives show at the highest dose activity change, negative = inhibition, most hits filed as inhibitors; 390,000 compounds, 1.2% hits; further: on the % scale 0 is the no-effect control and ±100 the full control effect
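Pol eta at 10 nM preincubated with compounds 15 min at room temperature; reaction started with fluorescent substrate (50 nM final) and read kinetically at 0 and 10 min.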
Pol kappa inh-1: blocks human DNA polymerase kappa activity | Q9UBT6 | Potency, µM (top dose mostly 107 µM), without a hit: top-dose activity, negative = inhibition, usual class: inhibitors | purified Pol kappa, fluorescent DNA synthesis assay, 10 min | 400,000 compounds, 0.53% hits | AID 588579; further: on the % scale 0 is the no-effect control and ±100 the full control effect
Target sequence (Q9UBT6 whole entry, looked up): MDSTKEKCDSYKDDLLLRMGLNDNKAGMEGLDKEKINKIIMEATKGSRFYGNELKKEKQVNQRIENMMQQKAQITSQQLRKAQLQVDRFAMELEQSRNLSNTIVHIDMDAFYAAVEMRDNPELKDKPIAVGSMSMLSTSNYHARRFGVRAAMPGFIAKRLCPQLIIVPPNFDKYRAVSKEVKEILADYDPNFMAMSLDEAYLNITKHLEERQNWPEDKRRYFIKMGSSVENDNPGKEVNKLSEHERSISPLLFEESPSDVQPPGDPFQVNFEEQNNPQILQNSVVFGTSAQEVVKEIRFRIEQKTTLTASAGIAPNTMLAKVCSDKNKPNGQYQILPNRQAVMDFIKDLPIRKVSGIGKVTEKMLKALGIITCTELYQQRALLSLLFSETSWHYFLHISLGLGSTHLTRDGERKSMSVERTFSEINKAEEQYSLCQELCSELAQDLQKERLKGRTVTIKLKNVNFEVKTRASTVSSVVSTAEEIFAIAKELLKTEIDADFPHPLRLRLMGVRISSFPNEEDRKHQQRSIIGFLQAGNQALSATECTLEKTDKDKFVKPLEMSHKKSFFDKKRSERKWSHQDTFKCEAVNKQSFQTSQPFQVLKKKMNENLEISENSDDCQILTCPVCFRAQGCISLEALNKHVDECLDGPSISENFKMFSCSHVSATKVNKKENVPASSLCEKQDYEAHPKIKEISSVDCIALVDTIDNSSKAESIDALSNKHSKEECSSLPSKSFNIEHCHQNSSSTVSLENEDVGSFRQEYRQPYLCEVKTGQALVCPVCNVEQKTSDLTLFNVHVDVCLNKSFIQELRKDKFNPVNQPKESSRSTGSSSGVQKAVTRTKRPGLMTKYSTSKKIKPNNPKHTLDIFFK
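10 nM Pol kappa preincubated 15 min at room temperature with compounds, then reaction started with substrate at 50 nM final. Fluorescence read kinetically at 0 and 10 min; buffer-only wells served as negative control.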
FEN1 inh: blocks human flap endonuclease 1. 390,000 compounds, 0.35% hits. Recombinant FEN1 flap cleavage, fluorescence, 15 min. Potency, µM (doses to about 114 µM), for the others: top-dose activity change, negative = inhibition, hits mostly inhibitors. P39748; further: on the % scale 0 is the no-effect control and ±100 the full control effect; nearly all actives have a fitted effect of over 65% in size
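Reaction started by adding substrate (50 nM final) to 10 nM enzyme after 15 min room-temperature compound preincubation. Reads at 0 and 15 min, with data normalized and fitted to a four-parameter Hill equation.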
Pol kappa inh-2: confirmation of human DNA polymerase kappa inhibitors | shares compounds with Pol eta inh-1 | purified Pol-kappa, fluorescent strand-displacement substrate | Potency, µM, hits mostly inhibitors | 920 compounds, 76% hits | AID 720501
Pol eta inh-2: confirmation of human DNA polymerase eta inhibitors | shares compounds with Pol eta inh-1 | Pol eta primer extension, TAMRA/BHQ fluorescence, 10 min | 2,600 compounds, 64% hits | Potency, µM, usual class: inhibitors
* marks the source's active call; other numbers are inactive results; [ ] = another dose, or the depositor's remark. Shown are actives, neighbours in structure and some others; about 2.4% of the full set was active somewhere. The call rests on the fitted dose curve; in most records, active means well fitted curve in the direction sought with a large enough effect; inconclusive means small, poorly fitted or top-dose-only effect, or another doubt; inactive means no such curve, though single readings can be large; an effect the other way counts as inactive or inconclusive. Potency means the concentration at half of the fitted maximal effect.

COCCCNC(=O)CSc1nc2cc3c(cc2c(=O)n1CCCC(=O)NCc1ccc2c(c1)OCO2)OCO3 was read as Pol iota inh 1%, Pol beta inh 2%, Pol eta inh-1 13%, Pol kappa inh-1 -6%[60.1 µM] and FEN1 inh 18%.
Screening CC1=NN(c2ccc(C(=O)O)cc2)C(=O)CC1 returned Pol iota inh 41%, WRN inhibitor -7%, Pol beta inh inconclusive, Pol eta inh-1 -16%, Pol kappa inh-1 1% and FEN1 inh 1%.
Screening COc1cc(/C=C2\COC/C(=C\c3ccc(O)c(OC)c3)C2=O)ccc1O returned Pol iota inh inconclusive, WRN inhibitor 4%[11.6 µM], Pol beta inh 3%, Pol eta inh-1 inconclusive, Pol kappa inh-1 -8% and FEN1 inh inconclusive.
`Cc1c(Cl)cccc1NC(=O)CC(c1ccc(F)cc1)N1Cc2ccccc2C1=O` (stereo unspecified) gave Pol iota inh -11%, Pol beta inh 2%, Pol eta inh-1 -17%, Pol kappa inh-1 -5% and FEN1 inh 6%.
Screening O=C1C2C3C=CC(CC3)C2C(=O)N1/N=C/c1ccc(O)c(O)c1 (stereo unspecified) returned Pol iota inh inconclusive, WRN inhibitor -15%[57.1 µM], Pol beta inh inconclusive, Pol eta inh-1 4µM*, Pol kappa inh-1 inconclusive, FEN1 inh 6% and Pol eta inh-2 inconclusive.
O=C(Cc1cccs1)N/N=C\c1ccc([N+](=O)[O-])s1 was read as Pol iota inh -28%, WRN inhibitor 0%, Pol beta inh 7%, Pol eta inh-1 -69%, Pol kappa inh-1 -39% and FEN1 inh inconclusive.
For COc1cc2nc(N3CCCN(C)CC3)nc(N3CCN(C)CC3)c2cc1OC the results were Pol iota inh inconclusive, Pol kappa inh-1 -23% and FEN1 inh -4%.
For COc1ccccc1NC(=O)Cn1c(=O)n(Cc2ccco2)c(=O)c2oc3ccccc3c21 the results were Pol iota inh 10%, Pol beta inh 41%, Pol eta inh-1 3%, Pol kappa inh-1 -9% and FEN1 inh -11%.
For O=c1cc(-c2ccc(O)cc2)oc2c([C@@H]3O[C@H](CO)[C@@H](O)[C@H](O)[C@H]3O)c(O)c([C@@H]3O[C@H](CO)[C@@H](O)[C@H](O)[C@H]3O)c(O)c12 the results were Pol iota inh -1%, WRN inhibitor -4%, Pol beta inh -29%, Pol eta inh-1 -8%, Pol kappa inh-1 -19% and FEN1 inh -11%.
For Cc1ccc(C(=O)Nc2nc(-c3ccco3)c(-c3ccco3)s2)o1 the results were Pol iota inh inconclusive, WRN inhibitor inconclusive, Pol eta inh-1 14µM*, Pol kappa inh-1 -31%, FEN1 inh inconclusive, Pol kappa inh-2 15* and Pol eta inh-2 60*.
`O=c1cc(-c2ccc(O)cc2O)oc2ccccc12` gave Pol kappa inh-1 -11%[19.4 µM].
Screening CCOC(=O)N1CCc2c(sc(NCc3ccc(N(C)C)cc3)c2C(=O)Nc2ccccc2OCC)C1 returned Pol iota inh 37%, Pol beta inh -2%, Pol eta inh-1 1%, Pol kappa inh-1 -23%[60.1 µM] and FEN1 inh 7%.
O=C(OCc1ccco1)c1ccc(S(=O)(=O)N2CCCCC2)cc1 was read as Pol iota inh inconclusive, WRN inhibitor inconclusive, Pol beta inh inconclusive, Pol eta inh-1 10µM*, Pol kappa inh-1 79µM*, FEN1 inh -25% and Pol eta inh-2 inconclusive.
Screening COc1ccc(C(=O)COC(=O)c2ccc3c(c2)OCCO3)c(OC)c1 returned Pol iota inh inconclusive, WRN inhibitor -14%, Pol eta inh-1 inconclusive, Pol kappa inh-1 -26% and FEN1 inh -6%.
Screening Nc1ccc(C(=O)Nc2ccc3c(O)cc(S(=O)(=O)O)cc3c2)cc1 returned Pol iota inh inconclusive, WRN inhibitor -17%[11.6 µM], Pol eta inh-1 11µM*, Pol kappa inh-1 inconclusive, FEN1 inh inconclusive, Pol kappa inh-2 inconclusive and Pol eta inh-2 76*.
C=C1C(c2ccc(C)cc2)=CCc2cc(C)cc(C)c21 was read as Pol kappa inh-1 11%[60.1 µM].
Screening C=CCOCCN1C(=O)C2C3C=CC(C2C1=O)C1C2C(=O)N(CCOCC=C)C(=O)C2C31 (stereo unspecified) returned Pol iota inh 28µM*, WRN inhibitor inconclusive, Pol beta inh inconclusive, Pol eta inh-1 20µM*, Pol kappa inh-1 inconclusive, FEN1 inh -5% and Pol eta inh-2 67*.
Screening CC[C@@H](C)CN1C(=O)N[C@@H](c2ccccc2)C(C(C)=O)=C1C returned Pol iota inh 14µM*, WRN inhibitor inconclusive, Pol eta inh-1 22µM*, Pol kappa inh-1 inconclusive, FEN1 inh 0% and Pol eta inh-2 76*.
`COc1cc(Br)c(C(=O)c2nccc3cc(OC)c(OC)cc23)cc1OC` gave Pol iota inh 1.8µM*, WRN inhibitor -12%[11.6 µM], Pol beta inh -2%, Pol eta inh-1 79µM*, Pol kappa inh-1 9%, FEN1 inh -23% and Pol eta inh-2 inconclusive.
For COc1cccc(OC)c1OC(=O)C1CC(=O)N(c2ccc3c(c2)OCCO3)C1 (stereo unspecified) the results were Pol iota inh 25µM*, WRN inhibitor -7%[11.6 µM], Pol eta inh-1 28µM*, Pol kappa inh-1 inconclusive, FEN1 inh 0% and Pol eta inh-2 inconclusive.
Screening O=C1c2cccc3cccc(c23)C(=O)N1c1ccc2ncccc2c1 returned Pol iota inh inconclusive, WRN inhibitor 79µM*, Pol beta inh 32µM*, Pol eta inh-1 inconclusive, Pol kappa inh-1 inconclusive, FEN1 inh inconclusive and Pol kappa inh-2 inconclusive.
Screening O=[N+]([O-])c1ccc(C=NNc2ccc(S(=O)(=O)O)cc2)cc1 returned Pol iota inh inconclusive, WRN inhibitor 3%[11.6 µM], Pol eta inh-1 22µM*, Pol kappa inh-1 -9%, FEN1 inh -5% and Pol eta inh-2 48*.

Compound activity: PubChem BioAssay, National Center for Advancing Translational Sciences (NCATS)
